NS1 function inh: blocks influenza NS1 protein function | Potency, µM (titrated, usually from 46.1 µM), without a hit: at the top dose activity, positive = more growth | 270,000 tested, 0.4% active | AID 2326; calls by dose curve; also: actives are rising curves; nearly all actives have a fitted effect of over 50% in size
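A cell-based growth assay was used: compounds that relieve NS1-induced slow growth of budding yeast raise OD600. Assay medium was yeast nitrogen base with ammonium sulphate and -URA supplement, pH 6.0, with 2% galactose.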
Pf growth 96h: P. falciparum growth inhibition at 96 hour, primary screen for plastid delayed-death inhibitors; P. falciparum luciferase reporter growth, 96 h; Potency, µM (top dose mostly 28.7 µM), for the others: at the highest dose activity change, negative = inhibition, most hits filed as inhibitors; 320,000 tested, 6.9% active; AID 504834; also: % is scaled to controls: 0 for no effect and ±100 for the full control effect
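Readout is luminescence from an integrated firefly luciferase in P. falciparum. Red cells, 2% hematocrit and 0.05% parasitemia final, were cultured with compound through two parasite generations (96 hours) at 37 C, 5% CO2.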
Pf growth 48h: inhibits P. falciparum growth in the first generation, 48 h; 310,000 tested, 5.9% active; Potency, µM (doses to about 28.7 µM), without a hit: at the highest dose activity change, negative = inhibition, hits mostly inhibitors; P. falciparum luciferase growth in erythrocytes, 48 h; also: % is scaled to controls: 0 for no effect and ±100 for the full control effect
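In quantitative HTS format, infected erythrocytes bearing luciferase-reporter parasites were treated for a single generation at 37 C. Luminescence after adding detection reagent served as the growth measure.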
SARS PLpro yeast: blocks SARS-CoV papain-like protease in a yeast assay; S. cerevisiae expressing SARS-CoV PLpro, growth rescue; Potency, µM (highest dose often 32.9 µM), for inactives: at the highest dose activity, positive = growth rescue, usual class: activators; 330,000 tested, 0.19% active; AID 485353; calls by dose curve; also: 0% is about no effect; nearly all actives have a fitted effect of over 55% in size
Starred values were filed as active, the others as inactive; [ ] = remark or other dose. Shown are actives, neighbours in structure and some others; about 10% of the full set was active somewhere. Unless noted, calls follow the shape of the dose curve; as a rule, active = well fitted inhibition curve with a large enough effect; inconclusive = small, poorly fitted or top-dose-only effect, or another doubt; inactive = no such curve, though single readings can be large or run the other way. Potency is read from the fitted curve at half-maximal effect.

O=C(NC1CCCCCC1)c1cc(S(=O)(=O)N2CCCCC2)ccc1N1CCOCC1 was read as Pf growth 96h inconclusive, Pf growth 48h 12µM* and SARS PLpro yeast 0%.
CC1Cc2ccccc2N1CC(=O)Nc1ccc(Cl)c(S(=O)(=O)N(C)C)c1 (stereo unspecified) was read as Pf growth 96h -54%, Pf growth 48h 9.3µM* and SARS PLpro yeast -2%.
For CN(c1ccccc1)S(=O)(=O)c1ccc2c(c1)oc(=O)n2C the results were NS1 function inh 6%, Pf growth 96h 8%, Pf growth 48h 12% and SARS PLpro yeast 4%.
For COc1ccc(Nc2ncnc3c2c(C)c(C)n3CCO)cc1 the results were NS1 function inh 2%, Pf growth 96h 270%, Pf growth 48h 131% and SARS PLpro yeast -2%.
Cc1ccccc1-n1c(O)c(/C=C2/C(c3ccccc3)=Nc3ccccc32)c(=O)[nH]c1=O was read as NS1 function inh -15%, Pf growth 96h -15%, Pf growth 48h 12µM* and SARS PLpro yeast -84%.
`COc1ccc(CN(C2CCCCC2C)S(=O)(=O)c2ccc(S(=O)(=O)N(C)C)cc2)cc1OC` (stereo unspecified) gave NS1 function inh inconclusive, Pf growth 96h inconclusive, Pf growth 48h 13µM* and SARS PLpro yeast 7%.
CC(=O)NNc1ncnc2c1cnn2-c1ccc(C)c(Cl)c1 was read as Pf growth 96h 8.3µM*, Pf growth 48h 124% and SARS PLpro yeast -2%.
Screening Cc1ccc(Cl)cc1NC(=O)C1CCCN1S(=O)(=O)c1ccc(-c2ccc(=O)[nH]n2)s1 (stereo unspecified) returned NS1 function inh inconclusive, Pf growth 96h -8%, Pf growth 48h inconclusive and SARS PLpro yeast 1%.
For CC1(C)Cc2c(sc(NC(=O)COc3ccc(Cl)cc3Cl)c2C(N)=O)C(C)(C)N1 the results were NS1 function inh 0%, Pf growth 96h inconclusive, Pf growth 48h 10µM* and SARS PLpro yeast 0%.
Screening CCOc1ccccc1CNC(=O)Cn1c(=O)oc2ccccc21 returned NS1 function inh -5%, Pf growth 96h -31% and SARS PLpro yeast -3%.
Oc1ccc(-c2ccccc2)cc1CN1CCCCCC1 was read as NS1 function inh 2%, Pf growth 96h inconclusive, Pf growth 48h 0.66µM* and SARS PLpro yeast 2%.
COc1ccc(Cl)cc1Nc1nc(-c2sc(NC(=O)C(C)(C)C)nc2C)cs1 was read as NS1 function inh 12%, Pf growth 96h 1.7µM*, Pf growth 48h 10µM* and SARS PLpro yeast 0%.
For COc1ccc(C(=O)NNC(=S)NC(=O)c2ccc(OC)cc2)cc1 the results were NS1 function inh -72%, Pf growth 96h 9.3µM*, Pf growth 48h -9% and SARS PLpro yeast -9%.
Screening O=c1c2cnn(-c3ccccc3)c2nc(-c2ccco2)n1-c1ccccc1 returned NS1 function inh 0%, Pf growth 96h 10µM*, Pf growth 48h 10µM* and SARS PLpro yeast -1%.
CC(C)(C)Nc1nc(NN)nc(NC(C)(C)C)n1 was read as NS1 function inh 9%, Pf growth 96h inconclusive, Pf growth 48h inconclusive and SARS PLpro yeast 7%.
Screening NC(=O)c1ccccc1NC(=O)c1cc(S(=O)(=O)N2CCCCC2)ccc1N1CCOCC1 returned Pf growth 96h 6.6µM*, Pf growth 48h 13µM* and SARS PLpro yeast -11%.
CS(=O)(=O)Nc1ccc(C(=O)N2CC(=O)Nc3ccccc32)cc1 was read as NS1 function inh 5%, Pf growth 96h inconclusive, Pf growth 48h 8% and SARS PLpro yeast 9%.
Cc1nn(C)cc1C1C(C#N)=C(N)N(c2ccc(F)c([N+](=O)[O-])c2)C2=C1C(=O)CCC2 (stereo unspecified) was read as NS1 function inh 12%, Pf growth 96h 9.3µM*, Pf growth 48h inconclusive and SARS PLpro yeast 9%.
Screening O=C(CSCc1ccc(Cl)cc1)NCc1ccc2c(c1)OCO2 returned NS1 function inh -14%, Pf growth 96h -1% and Pf growth 48h -3%.
CCN(CC(=O)Nc1c(F)cccc1F)C(=O)c1cc(C)nc2ccccc12 was read as Pf growth 96h 8%, Pf growth 48h -4% and SARS PLpro yeast 0%.
Screening Cc1cc(C)nc(Nc2n[nH]c(COc3ccccc3)n2)n1 returned NS1 function inh -5%, Pf growth 96h -2%, Pf growth 48h 28% and SARS PLpro yeast -6%.
`Cc1ccc(C(=O)OCC(=O)N2CCOCC2)cc1` gave NS1 function inh -16%, Pf growth 96h 111%, Pf growth 48h 145% and SARS PLpro yeast 0%.
OCC1(CCOc2ccccc2)CCN(C2Cc3ccccc3C2)CC1 was read as NS1 function inh 0%, Pf growth 96h inconclusive, Pf growth 48h 8.3µM* and SARS PLpro yeast 0%.
Screening COc1ccccc1CNS(=O)(=O)c1ccc(S(=O)(=O)NC2CC2)cc1 returned NS1 function inh -17%, Pf growth 96h inconclusive, Pf growth 48h 4% and SARS PLpro yeast -3%.
CCCCC(=O)Nc1cccc2c1C(=O)N(c1ccccc1)C2=O was read as NS1 function inh -49%, Pf growth 96h 0.93µM*, Pf growth 48h 3% and SARS PLpro yeast -3%.
Screening Clc1ccc(SCCCCN2CCNCC2)cc1 returned NS1 function inh inconclusive, Pf growth 96h 12µM*, Pf growth 48h inconclusive and SARS PLpro yeast -22%.
CCOc1ccc(-n2c(=O)c3sccc3n(CC(=O)Nc3cccc(OC)c3)c2=O)cc1 was read as Pf growth 96h 110%, Pf growth 48h -26% and SARS PLpro yeast -1%.
O=C(CCC(=O)Nc1ccccc1Cl)NNC(=O)C1CCCCC1 was read as SARS PLpro yeast 7%.
Screening COc1cc2c3cc1Oc1cc(ccc1O)C[C@@H]1c4c(cc(OC)c(O)c4Oc4cccc(c4)C[C@@H]3N(C)CC2)CC[N+]1(C)C returned Pf growth 96h 4% and Pf growth 48h -19%.
For CCOc1ccc(NC(=O)CN(C)C(=O)/C=C/c2ccc(S(=O)(=O)N3CCCCCC3)cc2)cc1OCC the results were Pf growth 96h -2% and Pf growth 48h inconclusive.
For O=C(NCc1ccccc1)C12CN(Cc3ccccc3)CC1C(c1ccc([N+](=O)[O-])cc1)=NO2 (stereo unspecified) the results were NS1 function inh 0%, Pf growth 96h inconclusive, Pf growth 48h 12µM* and SARS PLpro yeast -4%.
Cc1ccc(CCSc2ccc(C(C)C)cc2)cn1 was read as NS1 function inh -16%, Pf growth 96h 12µM*, Pf growth 48h 11% and SARS PLpro yeast 30%.
Screening COc1ccc(OC)c(NC(=O)CN2C(=O)C3(OCCCO3)c3ccccc32)c1 returned NS1 function inh 1%, Pf growth 96h 5.2µM*, Pf growth 48h -27% and SARS PLpro yeast -7%.
For CCOc1nc(NC2CCCC2)nc(N2CCC(C)CC2)n1 the results were NS1 function inh -1%, Pf growth 96h inconclusive, Pf growth 48h inconclusive and SARS PLpro yeast 5%.
